From the supplement of paper PMC12819154, “High-throughput peptide-centric local stability assay extends protein–ligand identification to membrane proteins, tissues and bacteria” (Nature Structural & Molecular Biology, 2025)

Compound: CN[C@@H]1C[C@H]2O[C@@](C)([C@@H]1OC)n1c3ccccc3c3c4c(c5c6ccccc6n2c5c31)C(=O)NC4 [staurosporine]
Assay: log2 fold change of tryptic peptide abundance, ligand vs vehicle (limited proteolysis) (log2 ratio); higher = more trypsin-susceptible (destabilized)
Settings: ligand concentration: 20 uM; sample: mouse liver crude lysate; replicate design: treated separately

Sequence of UniProt O70293 (O70293 whole entry): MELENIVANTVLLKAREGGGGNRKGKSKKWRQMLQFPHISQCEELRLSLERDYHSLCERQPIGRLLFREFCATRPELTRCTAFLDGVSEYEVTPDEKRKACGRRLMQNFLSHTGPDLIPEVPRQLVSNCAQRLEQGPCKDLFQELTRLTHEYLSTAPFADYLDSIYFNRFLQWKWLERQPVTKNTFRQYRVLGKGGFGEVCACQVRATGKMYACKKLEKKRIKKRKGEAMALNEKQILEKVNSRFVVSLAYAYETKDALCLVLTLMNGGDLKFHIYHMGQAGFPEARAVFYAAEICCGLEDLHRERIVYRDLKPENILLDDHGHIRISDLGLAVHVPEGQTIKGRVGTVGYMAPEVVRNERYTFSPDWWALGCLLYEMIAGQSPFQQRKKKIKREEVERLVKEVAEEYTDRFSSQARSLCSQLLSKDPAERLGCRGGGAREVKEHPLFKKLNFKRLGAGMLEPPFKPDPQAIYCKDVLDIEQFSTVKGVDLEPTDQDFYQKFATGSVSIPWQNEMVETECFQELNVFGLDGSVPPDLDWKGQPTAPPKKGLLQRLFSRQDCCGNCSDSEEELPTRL
Sequence of UniProt Q64464 (Q64464 whole entry): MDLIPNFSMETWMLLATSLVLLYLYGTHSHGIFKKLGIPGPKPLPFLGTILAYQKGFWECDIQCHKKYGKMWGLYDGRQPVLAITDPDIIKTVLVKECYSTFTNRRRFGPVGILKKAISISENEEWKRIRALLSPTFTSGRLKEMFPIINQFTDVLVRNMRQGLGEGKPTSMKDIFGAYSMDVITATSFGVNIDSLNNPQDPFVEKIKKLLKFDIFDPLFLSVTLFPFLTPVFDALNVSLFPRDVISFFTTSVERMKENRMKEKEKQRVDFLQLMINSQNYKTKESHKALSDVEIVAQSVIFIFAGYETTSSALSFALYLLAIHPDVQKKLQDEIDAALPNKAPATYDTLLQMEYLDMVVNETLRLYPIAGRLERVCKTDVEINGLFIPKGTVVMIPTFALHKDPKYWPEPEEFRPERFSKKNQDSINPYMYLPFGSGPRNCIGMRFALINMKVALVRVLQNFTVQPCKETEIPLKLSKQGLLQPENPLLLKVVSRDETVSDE
Sequence of UniProt Q8JZU2 (Q8JZU2 whole entry): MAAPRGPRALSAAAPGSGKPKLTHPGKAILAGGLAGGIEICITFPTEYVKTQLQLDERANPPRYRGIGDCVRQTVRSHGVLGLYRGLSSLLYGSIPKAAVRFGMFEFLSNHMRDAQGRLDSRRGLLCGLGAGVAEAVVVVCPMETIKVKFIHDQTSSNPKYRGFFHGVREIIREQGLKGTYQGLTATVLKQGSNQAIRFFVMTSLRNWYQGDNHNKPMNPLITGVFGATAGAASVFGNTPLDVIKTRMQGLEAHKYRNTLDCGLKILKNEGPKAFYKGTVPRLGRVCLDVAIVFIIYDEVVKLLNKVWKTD
Sequence of UniProt Q5SW19 (Q5SW19 whole entry): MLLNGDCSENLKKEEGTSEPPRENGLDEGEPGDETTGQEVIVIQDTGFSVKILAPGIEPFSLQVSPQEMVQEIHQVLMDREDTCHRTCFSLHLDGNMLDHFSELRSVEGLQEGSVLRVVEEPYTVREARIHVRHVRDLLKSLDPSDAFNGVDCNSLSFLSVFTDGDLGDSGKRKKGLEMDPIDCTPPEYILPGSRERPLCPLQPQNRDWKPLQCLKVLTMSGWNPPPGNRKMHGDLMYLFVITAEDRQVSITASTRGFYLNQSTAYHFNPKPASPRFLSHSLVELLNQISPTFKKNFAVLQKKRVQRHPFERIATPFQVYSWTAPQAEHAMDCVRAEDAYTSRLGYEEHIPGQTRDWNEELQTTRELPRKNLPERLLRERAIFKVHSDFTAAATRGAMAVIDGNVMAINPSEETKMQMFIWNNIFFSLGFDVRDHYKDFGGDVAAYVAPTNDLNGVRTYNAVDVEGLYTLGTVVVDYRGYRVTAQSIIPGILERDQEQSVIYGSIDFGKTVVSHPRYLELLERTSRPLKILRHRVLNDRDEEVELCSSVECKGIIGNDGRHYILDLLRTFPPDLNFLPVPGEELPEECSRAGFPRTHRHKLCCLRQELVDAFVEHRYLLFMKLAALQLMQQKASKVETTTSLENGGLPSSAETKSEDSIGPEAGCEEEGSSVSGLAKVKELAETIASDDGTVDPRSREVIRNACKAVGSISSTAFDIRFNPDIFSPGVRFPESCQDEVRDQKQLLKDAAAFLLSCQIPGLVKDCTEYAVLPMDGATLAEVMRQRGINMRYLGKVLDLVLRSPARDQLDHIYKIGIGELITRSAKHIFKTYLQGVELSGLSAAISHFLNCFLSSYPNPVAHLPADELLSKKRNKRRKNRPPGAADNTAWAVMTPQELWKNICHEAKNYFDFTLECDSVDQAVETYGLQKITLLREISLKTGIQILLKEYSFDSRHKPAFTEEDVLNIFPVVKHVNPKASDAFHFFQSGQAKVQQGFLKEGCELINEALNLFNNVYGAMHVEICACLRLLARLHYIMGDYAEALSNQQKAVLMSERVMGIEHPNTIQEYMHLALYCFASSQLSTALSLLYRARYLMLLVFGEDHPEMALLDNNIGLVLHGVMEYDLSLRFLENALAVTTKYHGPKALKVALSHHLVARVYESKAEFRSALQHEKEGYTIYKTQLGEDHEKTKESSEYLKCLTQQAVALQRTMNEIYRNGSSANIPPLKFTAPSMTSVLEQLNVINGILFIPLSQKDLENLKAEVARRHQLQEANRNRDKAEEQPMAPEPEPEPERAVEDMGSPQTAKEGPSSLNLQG

| Target | log2 fold change |
| --- | --- |
| UniProt O70293 (peptide sequence: EFCATRPELTR, peptide start residue: 69) | -1.23 |
| UniProt Q5SW19 (peptide sequence: YLELLER, peptide start residue: 517) | -0.493 |
| UniProt Q8JZU2 (peptide sequence: FIHDQTSSNPK, peptide start residue: 150) | 0.438 |
| UniProt Q64464 (peptide sequence: ALLSPTFTSGR, peptide start residue: 131) | -0.724 |
